Compound activity: PubChem, Broad Institute
In the library only some 6.8% were active in any assay of this set; here they are far more common.
Pf Dd2 growth: blocks growth of Plasmodium falciparum Dd2 parasites; 94,000 tested, 2.3% active; P. falciparum Dd2 growth, SYBR Green, 72 h; stronger effect = lower value; activity change, % at 10 µM; AID 1159554; in the data active = activity change below about -80%; inconclusive = no clear call, values can overlap the other calls
T cruzi growth-1: blocks T. cruzi growth in NIH3T3 culture | T. cruzi beta-gal in NIH3T3, GalScreen luminescence, 90 h | inhibition, % at 8.34 µM | 77,000 tested, 5.9% active;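 active = mean inhibition above about 93%, with at least 55% of replicates each passing it, limit read from the data, passing the limit was not always enough; inconclusive = only one of those two conditions holds; inactive = neither condition holds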
C diff HTS: C. difficile growth inhibition | 86,000 tested, 0.25% active | growth activity, negative = inhibition, % at 16 µg/mL (by protocol) | Clostridium difficile clinical isolate growth, OD600, 24 h; stronger effect = lower value | AID 1259249;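 active = mean growth activity at or below -80% and every replicate also at or below -80%; inconclusive = mean at or below -80% but some replicate above -80%; inactive = mean growth activity above -80%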;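 note: 0% = DMSO wells and -100% = levofloxacin 16 µg/mL wells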
T cruzi growth-2: Trypanosoma cruzi proliferation inhibition; T. cruzi beta-gal in NIH3T3, GalScreen luminescence, 90 h; shares compounds with T cruzi growth-1; inhibition, % at 8.35 µM; 5,600 tested, 72% active;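 active = mean replicate inhibition above about 95% and at least 55% of replicates individually reaching it, limit read from the data; inconclusive = only one of the two criteria is met; inactive = neither criterion is met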
T cruzi growth-3: blocks T. cruzi growth in NIH3T3 host cells. T. cruzi beta-gal in NIH3T3, GalScreen luminescence, 90 h. AID 651740. shares compounds with T cruzi growth-1. inhibition, % at 2.09 µM. 5,600 tested, 21% active;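 active = mean inhibition above about 95%, with at least 55% of replicates also reaching it, limit read from the data; inconclusive = meets just one of the two conditions; inactive = meets neither condition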;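 note: plate controls were neutral control median for no effect and positive control median for full effect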
NIH3T3 tox: cytotoxicity in mouse NIH/3T3 fibroblasts; shares compounds with T cruzi growth-1; NIH/3T3 viability, CellTiter-Glo ATP luminescence, 90 h; cytotoxicity (signal decrease), % at 8.35 µM; 5,600 tested, 14% active; AID 651742;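 active = mean signal decrease across replicates above about 35% based on untreated-well scatter, with enough replicates individually passing, limit read from the data; inconclusive = no rule stated though some were filed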;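 note: 0% = median of neutral control wells and 100% = median of positive control wells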
NIH3T3 tox 2: cytotoxicity in mouse NIH/3T3 fibroblasts | shares compounds with T cruzi growth-1 | NIH/3T3 viability, CellTiter-Glo ATP luminescence, 90 h | inhibition, % at 24.9 µM | 5,600 tested, 56% active | AID 651744;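 active = mean loss of cell viability signal at or above a set limit, and enough replicates individually reaching it; inconclusive = meets only the mean limit or only the replicate share; inactive = meets neither condition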;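 note: 0% = median of neutral control wells and 100% = median of positive control wells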
* marks the source's active call; other numbers are inactive results; ? = inconclusive; . = no result shown.

SMILES | Pf Dd2 growth | T cruzi growth-1 | C diff HTS | T cruzi growth-2 | T cruzi growth-3 | NIH3T3 tox | NIH3T3 tox 2
C[C@@H]1CN([C@@H](C)CO)C(=O)c2cc(C#Cc3ccccc3)cnc2O[C@@H]1CN(C)C(=O)c1ccccc1F | -45 | -7 | -10 | . | . | . | .
Cc1noc(C)c1S(=O)(=O)Nc1cccc2c1O[C@@H](CN(C)CC1CC1)[C@@H](C)CN([C@H](C)CO)C2=O | 12 | 9 | -2 | . | . | . | .
C[C@H](CO)N1C[C@H](C)[C@H](CN(C)C(=O)Nc2cccc3ccccc23)Oc2ccc(NS(=O)(=O)c3cn(C)cn3)cc2CC1=O | 2 | 12 | -2 | . | . | . | .
COc1ccc(NC(=O)Nc2ccc3c(c2)CC(=O)N([C@H](C)CO)C[C@@H](C)[C@H](CN(C)CC2CCCCC2)O3)cc1 | -7 | 101* | 9 | 96* | 70 | 28 | 106*
C[C@H](CO)N1C[C@H](C)[C@H](CN(C)C(=O)c2ccccc2F)Oc2ncc(C#Cc3cccc(F)c3)cc2C1=O | -77 | 93 | 2 | . | . | . | .
COc1ccc(S(=O)(=O)Nc2ccc3c(c2)CC(=O)N([C@H](C)CO)C[C@@H](C)[C@H](CN(C)Cc2ccc(C(=O)Nc4ccccc4N)cc2)O3)cc1 | 8 | . | -5 | . | . | . | .
COc1cccc(-c2ccc([C@H]3[C@H](CO)N4C(=O)CN(C(=O)NC(C)C)C[C@@H]34)cc2)c1 | -3 | . | -6 | . | . | . | .
CO[C@H](CN(C)S(=O)(=O)c1cccc(Cl)c1)[C@@H](C)CN([C@H](C)CO)S(=O)(=O)c1cccc(Cl)c1 | -15 | 118* | . | 43 | 9 | 23 | 69*
C[C@@H]1CN([C@@H](C)CO)S(=O)(=O)c2ccc(-c3ccc(F)cc3)cc2O[C@@H]1CN(C)C(=O)Nc1ccccc1F | -19 | 98* | -3 | 102* | 43 | -2 | 24
COc1ccc(NC(=O)N(C)C[C@H]2Oc3ccc(NS(=O)(=O)c4ccc(C)cc4)cc3CC(=O)N([C@@H](C)CO)C[C@@H]2C)cc1 | 11 | 19 | . | . | . | . | .
Cc1noc(C)c1S(=O)(=O)Nc1ccc2c(c1)C(=O)N([C@@H](C)CO)C[C@@H](C)[C@@H](CN(C)CC1CC1)OCCCC[C@@H](C)O2 | -37 | . | -3 | . | . | . | .
O=C(N[C@H]1CC[C@@H](CC(=O)N2CCc3ccccc3C2)O[C@@H]1CO)C1CC1 | 2 | . | -2 | . | . | . | .
O=C(C[C@H]1CC[C@@H]2[C@H](COC[C@@H](O)CN2C(=O)Nc2ccc(Cl)c(Cl)c2)O1)NCc1ccncc1 | 4 | 111* | -8 | 69 | 1 | -1 | 10
CN1CCCCN2[C@@H](CO)[C@H](c3ccc(C#CC4(O)CCCC4)cc3)[C@@H]2C1 | 15 | 35 | -6 | . | . | . | .
O=C(C[C@H]1C[C@H]2c3cc(NC(=O)NC4CCCC4)ccc3O[C@H]2[C@@H](CO)O1)NCc1ccc(Cl)cc1 | -14 | 105* | -5 | 2 | -7 | 6 | -1
COc1ccccc1CN1CC[C@@H]2[C@H]1c1cc(-c3cccc(F)c3)ccc1N[C@@H]2CO | -76 | 26 | -1 | . | . | . | .
COc1ccc(-c2ccc3c(c2)O[C@H](CN(C)C(=O)Nc2ccccc2F)[C@H](C)CN([C@H](C)CO)S3(=O)=O)cc1 | -30 | 84 | -4 | . | . | . | .
COc1ccccc1-c1ccc(C2[C@@H]3CN(Cc4nccs4)C[C@H]2N3)cc1 (stereo partly specified) | -53 | . | 15 | . | . | . | .
C[C@H](CO)N1C[C@H](C)[C@H](CN(C)C(=O)Cc2ccncc2)Oc2ncc(C3=CCCC3)cc2C1=O | -7 | 3 | -9 | . | . | . | .
Cc1ccc(S(=O)(=O)Nc2ccc3c(c2)C(=O)N([C@@H](C)CO)C[C@@H](C)[C@H](CN(C)C(=O)Nc2ccc(F)cc2)O3)cc1 | 1 | -20 | -9 | . | . | . | .
C[C@H]1CN([C@@H](C)CO)C(=O)c2cccc(NC(=O)CCCCCC(=O)Nc3ccccc3N)c2O[C@@H]1CN(C)S(=O)(=O)c1ccccc1 | -35 | . | -2 | . | . | . | .
CN1c2ccc(Br)cc2[C@@H]2[C@@H](CCN2C(=O)Nc2ccc(F)cc2)[C@@H]1CO | 18 | 73 | 15 | . | . | . | .
COc1ccc(CN(C)C[C@H]2OCCCC[C@H](C)Oc3ccc(NC(=O)Nc4ccccc4)cc3C(=O)N([C@@H](C)CO)C[C@H]2C)cc1 | -78 | ? | 2 | 109* | 43 | 17 | 34*
CCCNC(=O)N1[C@@H]2c3ccc(-c4ccccc4OC)c(=O)n3C[C@H]1[C@H](CO)[C@H]2C(=O)NCC | . | 107* | -2 | -9 | -2 | -8 | -6
O=C(NCCc1ccccc1)[C@@H]1[C@@H](CO)[C@@H]2Cn3c(cccc3=O)[C@H]1N2C(=O)C1CCCC1 | 14 | -8 | 1 | . | . | . | .
SMILES | Pf Dd2 growth | T cruzi growth-1 | C diff HTS | T cruzi growth-2 | T cruzi growth-3 | NIH3T3 tox | NIH3T3 tox 2
CO[C@@H]1CN(C)C(=O)c2ccc(NS(=O)(=O)c3ccccc3)cc2OC[C@H](C)NC[C@H]1C | 24 | 3 | . | . | . | . | .
C[C@@H]1CCCCO[C@H](CN(C)C(=O)Nc2ccc3c(c2)OCO3)[C@H](C)CN([C@H](C)CO)C(=O)c2cc(NC(=O)Nc3ccc(F)cc3)ccc2O1 | -88* | 102* | -3 | 100* | 64 | -10 | -4
C/C=C/c1ccc([C@@H]2[C@H]3CN(S(=O)(=O)c4ccc(F)cc4)CCCCN3[C@H]2CO)cc1 | -24 | 96 | 11 | . | . | . | .
C[C@H]1CN([C@@H](C)CO)C(=O)c2ccccc2-c2ccccc2CO[C@H]1CN(C)C(=O)Oc1ccccc1 | 25 | -28 | . | . | . | . | .
Cc1noc(C)c1S(=O)(=O)N(C)C[C@@H]1OCCCC[C@@H](C)Oc2ccc(NC(=O)Nc3cccc4ccccc34)cc2C(=O)N([C@H](C)CO)C[C@H]1C | -82* | 109* | -4 | 110* | 100* | -7 | ?
COc1ccc(S(=O)(=O)Nc2ccc3c(c2)C(=O)N([C@H](C)CO)C[C@H](C)[C@@H](CN(C)Cc2ccc(C(F)(F)F)cc2)OCCCC[C@@H](C)O3)cc1 | -38 | 98* | -2 | 102* | 38 | 9 | 84*
C[C@@H]1CCCCO[C@@H](CN(C)C(=O)Nc2ccc3c(c2)OCO3)[C@H](C)CN([C@H](C)CO)C(=O)c2cc(NS(=O)(=O)c3ccc(Cl)cc3)ccc2O1 | -29 | ? | 1 | 101* | 62 | -18 | 6
C[C@H](O)C#Cc1cnc2c(c1)C(=O)N([C@H](C)CO)C[C@H](C)[C@H](CN(C)C(=O)c1ccncc1)O2 | 39 | 14 | -4 | . | . | . | .
